From PubChem BioAssay AID777 (Sanford-Burnham Center for Chemical Genomics, 2007) come the findings set out here.

About 19,000 (20%) of roughly 96,000 compounds were called active. A selection follows. Unmarked numbers belong to inactive results.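 Rule for the calls: active = blocking of liver enzyme CYP2C9 beyond about 50% at 5 µM (limit read from the data); inactive = the rest.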

The assay deals with Cytochrome P450 2C9 (Homo sapiens) (UniProt P11712). Kind of assay: blockers of cytochrome P450 2C9 activity – biochemical, luminescence, ADME assay, primary screen (AID 777). To be noted: CYP2C9 Supersomes, luciferin-H conversion, at 5 µM, active compounds read high.
Chain of Cytochrome P450 2C9 (Homo sapiens) (P11712 whole entry, looked up): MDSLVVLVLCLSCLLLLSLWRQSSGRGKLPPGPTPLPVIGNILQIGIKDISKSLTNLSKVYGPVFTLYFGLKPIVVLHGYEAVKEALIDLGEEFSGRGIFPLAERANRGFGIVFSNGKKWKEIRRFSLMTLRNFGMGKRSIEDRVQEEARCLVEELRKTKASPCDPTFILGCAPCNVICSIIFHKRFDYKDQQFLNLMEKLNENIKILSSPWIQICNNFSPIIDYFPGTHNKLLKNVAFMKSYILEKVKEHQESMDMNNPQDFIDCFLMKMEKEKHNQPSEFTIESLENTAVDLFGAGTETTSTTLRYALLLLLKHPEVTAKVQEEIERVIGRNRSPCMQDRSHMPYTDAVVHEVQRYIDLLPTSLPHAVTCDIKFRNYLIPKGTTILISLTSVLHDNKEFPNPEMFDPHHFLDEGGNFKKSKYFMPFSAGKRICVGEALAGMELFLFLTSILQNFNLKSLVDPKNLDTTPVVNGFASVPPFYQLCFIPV
As to `CC(C)(O)C#Cc1ccc(C(=O)N2CCC(C(N)=O)(N3CCCCC3)CC2)cc1`, the inhibition (commonly the change of the read-out against control, counted positive when it falls) was 27.6%.
In the case of `CC(C)CC(=O)Nc1cc(C(F)(F)F)ccc1N1CCOCC1`, the inhibition is 9.9%.
Next, `CCn1c(/C=C/c2ccc([N+](=O)[O-])o2)nc2ccccc2c1=O`: -18%; `CC(C)(CSc1nncn1/N=C/c1ccco1)NS(=O)(=O)c1ccc(Cl)cc1`: 61.2% (active).
`CS(=O)(=O)N(CC(=O)N1CCN(Cc2ccc3c(c2)OCO3)CC1)c1ccc2c(c1)OCO2`: the inhibition was 7.2%.
`NC(=O)c1ncc(C(F)(F)F)cc1Oc1ccc(F)cc1`: the inhibition is 7.9%.
As to `Cc1cccn2c(=O)c3cc(C#N)c(=O)n(CCCN4CCOCC4)c3nc12`, the inhibition is 47%.
Turning to `CC(=O)c1ccc(NC(=O)N[C@@H](Cc2ccccc2)C(=O)O)cc1`, the inhibition is 4.2%.
As for `CNC(=O)c1csc(-c2ccccc2)n1`, the inhibition is 13.2%.
Regarding `O=C(Nc1ccc(F)c(Cl)c1)C1CCN(S(=O)(=O)c2cccnc2)CC1`, the inhibition was 9.3%.
Take `OC(CN1C2=NCCCN2c2ccccc21)c1ccc(Br)cc1` (stereo not given): the inhibition is 17.7%.
Consider `CCCCCCCCOC1OC(CO)C(O)C(O)C1NC(C)=O` (stereo not given), for which the inhibition was -2.6%.
For the compound `Cc1c(Cl)c([N+](=O)[O-])nn1Cc1ccc(C(=O)N/N=C\c2cc(Cl)ccc2O)o1`, the inhibition was 41.2%.
Regarding `Cc1ccc2nc(NC3=NCN(CCc4ccccc4)CN3)nc(C)c2c1`, the inhibition was -5.5%.
Consider `COc1ccc(NC(=O)c2cccc(NC(=O)c3ccco3)c2)c(OC)c1`, for which the inhibition is -50.5%.
Regarding `Cn1c(SCC(=O)OC2CCCCC2)nnc1-c1ccc(S(=O)(=O)N2CCCC2)cc1`, the inhibition is 7.9%.
Consider `COc1cc(N=Cc2c(O)[nH]c3ccccc23)cc(OC)c1OC`, for which the inhibition is 66% (active).
In the case of `C=CCn1c(N)cc(=O)nc1SCC(=O)Nc1cccc2ccccc12`, the inhibition is -3.7%.
For `CS(=O)(=O)c1ccc2nc(NC(=O)C3C4C=CC(C4)C3C(=O)O)sc2c1` (stereo not given), the inhibition was -5.4%.
`CC1CCC2(CC1)NC(=O)N(CC(=O)c1cccn1C)C2=O` (stereo not given): the inhibition is -21.9%.
As to `CC(C)(C)c1csc(NC2=NS(=O)(=O)c3ccccc32)n1`, the inhibition is 17.4%.
As for `C=CCOc1nc2c(c(=O)n(C)c(=O)n2C)n1Cc1ccc(Cl)cc1Cl`, the inhibition is 8.1%.
As to `CCOCCCNC(=O)C(NC(=O)CNC(=O)c1ccccc1)c1ccc(C)cc1` (stereo not given), the inhibition was -22.9%.
For the compound `O=C(Nc1ccon1)c1sc2ccccc2c1Cl`, the inhibition was -23.1%.
For `COCCNC(=O)COc1ccccc1C` the value was 4.4%; for `FC(F)Oc1ccccc1C1CC(c2ccc(Br)s2)Nc2ncnn21` (stereo not given), 91.4% (active); for `Cc1nn2c3ccccc3nc2n(C)c1=O`, -5.7%.
On to `COC(=O)c1cc(Cl)c(NC(=O)c2ccco2)cc1OC`, for which the inhibition is -135%.
Consider `CSc1nc(O)c(Cc2ccccc2)c(=O)[nH]1`, for which the inhibition was 7.9%.
On to `CCCCCCSc1nsc(N)n1`, for which the inhibition was 1.5%.
As to `CCC(=O)c1ccc(OCC(O)CN2CC(C)OC(C)C2)cc1` (stereo not given), the inhibition is 18.3%.
Turning to `c1ccc(CCc2nc(-c3ccncc3)no2)cc1`, the inhibition is 93% (active).
Consider `COC(=O)COc1ccc(S(=O)(=O)N2CCOCC2)cc1`, for which the inhibition was -8.2%.
Next, `O=C(NCCc1ccccn1)c1cc(C(=O)C2CCCCC2)c[nH]1`: 10.3%; `O=C(CCn1c(SCC(=O)c2ccccc2)nc2ccccc2c1=O)NCc1ccc(F)cc1`: 91.5% (active).
On to `O=C(Cn1nnc(-c2ccc3c(c2)OCO3)n1)NCc1ccco1`, for which the inhibition is 16.6%.
Consider `CN(C)/C=C1/C(=O)Nc2ccccc21`, for which the inhibition is -12.8%.
As for `CC1OC2C(OC1C)N(S(C)(=O)=O)CCN2S(C)(=O)=O` (stereo not given), the inhibition was -6.8%.
For the compound `CCc1c(C)sc(NC(=O)OC)c1C(=O)N1CCOCC1`, the inhibition was -10.7%.
Regarding `Cc1cc(=O)oc2cc(OC(C)C(=O)Nc3ccc(N4CCOCC4)cc3)ccc12` (stereo not given), the inhibition was -6.3%.
For the compound `Fc1ccc(Cn2nnnc2C(c2cccs2)N2CCCCCC2)cc1` (stereo not given), the inhibition is 83.4% (active).
Turning to `CCOC(=O)N1CCN(C(=O)CN(C2CCCCC2)S(C)(=O)=O)CC1`, the inhibition is 0.7%.
`O=C(Nn1cnc2ccccc2c1=O)c1ccc(F)cc1Cl`: the inhibition is -8.6%.
With `Cc1cccc(NC(=O)Nc2cccc(Oc3c(F)c(F)c(F)c(F)c3F)c2)c1`, the inhibition was 20.6%.
On to `O=C(CN(c1ccccc1)S(=O)(=O)c1ccc(Cl)cc1)Nc1ccccc1C(=O)N1CCCC1`, for which the inhibition is 92.2% (active).
With `O=C(N/N=C\c1cccc(Br)c1)c1ccccc1-n1cccc1`, the inhibition is 66.3% (active).
For the compound `CC(C)Nc1ncnc2c1nnn2Cc1ccccc1`, the inhibition is -0.4%.
Take `Cc1ccc2c(C(=O)CN3CCCC3)c(C)[nH]c2c1`: the inhibition was 49.7%.
Regarding `Cc1ccccc1-c1nnc(SCC(=O)NCc2ccc3c(c2)OCO3)n1C`, the inhibition is 88.6% (active).
Regarding `COc1ccccc1Cn1c(=S)[nH]c2cc(C(=O)N3CCN(C)CC3)ccc2c1=O`, the inhibition was -2.6%.
Regarding `CCOC(=O)c1nnn(-c2nonc2OC)c1-c1ccccc1`, the inhibition was 26.7%.
`CC(Oc1ccc(Cl)cc1)c1ccnn1S(C)(=O)=O` (stereo not given): the inhibition was 24.4%.
For `CCOc1ccc(Nc2nc(Cc3nnc(SCC(=O)c4ccc(C)cc4)o3)cs2)cc1` the value was 83.7% (active); for `COc1ccc(OC)c(NC(=O)CCN2CCC(C)CC2)c1`, 5.1%; for `O=C(NCc1ccc2c(c1)OCO2)c1cc2c(s1)CS(=O)(=O)C2`, 25%.
Take `O=C(Cc1cccc2ccccc12)Nc1ccc2oc(-c3ccccc3)nc2c1`: the inhibition was 20.1%.
For `O=C(Cn1cc(-c2nnnn2-c2ccc(Cl)cc2)c(=O)c2ccccc21)c1ccccc1` the value was -11.4%.
Take `c1ccc(-c2cn3cccnc3n2)cc1`: the inhibition is -1.3%.
Take `O=C(Nc1ccccc1)N(Cc1cccnc1)Cc1ccco1`: the inhibition is 35.5%.
Turning to `CC1=CC(=O)C=CC1(C)C(Cl)(Cl)Cl` (stereo not given), the inhibition was -5.7%.
For `CCOc1ccc(NC(=O)CCS(=O)(=O)c2ccc3c(c2)CCCN3C(=O)CC)cc1` the value was -0.4%; for `O=C(Nc1ncc2c(n1)CC(c1ccco1)CC2=O)c1ccc(Cl)cc1` (stereo not given), 31.2%; for `CCCc1cc(=O)[nH]c(SCc2ccc(C#N)cc2)n1`, 60.3% (active).
`CC(=O)Nc1ccc(N2CCOCC2)c(C(=O)Nc2cccc(C)c2)c1`: the inhibition is 49.6%.
As for `O=C(COc1ccccc1)N1CCc2ccccc2C1`, the inhibition is 39.9%.
Regarding `O=C(c1ccc2c(c1)OCO2)N1CCNc2ccccc2C1`, the inhibition was -40.3%.
As to `CCCC(C(=O)NCc1ccco1)N(C(=O)CNS(=O)(=O)c1ccccc1)C1CCCC1` (stereo not given), the inhibition was 40.6%.
Regarding `CC(=O)Nn1cc2c(=O)n(C)c(=O)n(C)c2c1`, the inhibition was -1.4%.
For `COc1ccc2[nH]c3c(=O)n(Cc4ccco4)cnc3c2c1` the value was 26%; for `Cc1ccc(NC(=O)Cn2nc(C)c3ccccc3c2=O)c(C)c1`, -59.3%.
Turning to `Cc1ccccc1CS(=O)(=O)CC1(O)CCN(C(=O)c2cccc(C(F)(F)F)c2)CC1`, the inhibition is 4.9%.
In the case of `NC(=O)C1CC=CCC1C(=O)OCC(Cl)=C(Cl)Cl` (stereo not given), the inhibition is 2.9%.
Regarding `Cc1ccc(Cc2c(C)nc3nc(SCC(=O)NCCN4CCOCC4)nn3c2C)cc1`, the inhibition is 9%.
With `COc1cc(-c2nn3c(-c4cccc(C)c4)nnc3s2)cc(OC)c1OC`, the inhibition is 74.1% (active).
For the compound `Cc1ccc(C(=O)N/C(=C/c2ccco2)C(=O)NCCc2c[nH]c3ccccc23)cc1C`, the inhibition is 52.5% (active).
For `CCOC1CCCCC1NS(=O)(=O)c1ccc(Cl)cc1` (stereo not given), the inhibition was 5.6%.
`CCOC(=O)c1sc(/N=C/Nc2nc(C)c(C(=O)OCC)s2)nc1C`: the inhibition is 29.2%.
Next, `O=C(CSCc1cccs1)N1CCCC1`: -22.8%.
Next, `CCOC(=O)C1=C(C)Nc2sc(C(=O)c3ccc(Br)cc3)c(N)c2C1c1ccc(C(=O)OC)cc1` (stereo not given): 91.9% (active).
For the compound `COc1ccc(CCN2C(=O)c3[nH]nc(-c4ccccc4O)c3C2c2ccc(C)cc2)cc1OC` (stereo not given), the inhibition was 58% (active).
For `COc1ccc(NC(=O)/C(Cl)=C(/Cl)S(=O)Cc2ccc(C)cc2)cn1` (stereo not given) the value was 52.9% (active); for `CCCCNC(=O)CCNC(=O)c1ccc(C(C)(C)C)cc1`, 41.3%.
As for `Cc1noc(C)c1CSc1nc2cc(S(=O)(=O)N3CCOCC3)ccc2o1`, the inhibition was 54% (active).
`Cc1nc([N+](=O)[O-])nn1C12CC3CC(CC(Br)(C3)C1)C2`: the inhibition is 18.8%.
Consider `COC(=O)CSc1nc(C2CC2)nc2ccccc12`, for which the inhibition is 48%.
On to `CCOP1(=O)C=C(C(C)(C)C)OC1c1ccc(F)cc1` (stereo not given), for which the inhibition is -21.5%.
For `CCOC(=O)N1CCC(NC(=O)c2cnn3ccccc23)CC1` the value was 9.8%; for `CCC(=O)c1ccc(OCC(O)CN2C(=O)NC(C)(C)C2=O)cc1` (stereo not given), 0.4%; for `O=C(c1cccc(F)c1)N1CCN(c2ccc([N+](=O)[O-])c(N3CCCCC3)c2)CC1`, 80.7% (active).
`CCCCN1C(=O)CC(N2CCOCC2)C1=O` (stereo not given): the inhibition was 1.5%.
On to `Cc1cccc(C)c1-n1c(C)cc(/C=C2\C(=O)NN(c3ccccc3)C2=O)c1C`, for which the inhibition was 41.5%.
For `Cc1ccc(S(=O)(=O)N(CC(=O)N/N=C/c2ccc(F)cc2)c2cccc3cccnc23)cc1` the value was 9.7%; for `Cc1nnc(SCC(=O)Nn2cnnc2)s1`, 29.8%.
With `CCCCCC(=O)Nc1ccc2oc(-c3ccncc3)nc2c1`, the inhibition was 75.3% (active).
As for `CC1CC2=C(CC1/C=N/NC(N)=S)C(C)(C)CCC2` (stereo not given), the inhibition is 43.1%.
